In the library only some 15% were active in any assay of this set; here they are far more common.
ELG1 repair inh: inhibitors of ELG1-dependent DNA repair in HEK293T cells; HEK293T ELG1-luciferase reporter, luminescence, 16 h; DNA damage induced by 5-fluorouridine; Potency, µM (series often up to 46.1 µM), hits mostly inhibitors; 330,000 tested, 2.3% active; AID 504467; further: nearly all actives have a fitted effect of over 55% in size
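DMSO vehicle served as the neutral condition. Each well held 2,000 cells given 5-fluorouridine plus compound; after 16 hr at 37 °C/5% CO2, ONE-Glo was added and luciferase measured 30 min later.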
RORg inh: inhibitors of mouse ROR gamma transcriptional activity; P51450; Drosophila S2 Gal4-RORgamma UAS-luciferase reporter, 20 h; Potency, µM (titrated, usually from 53.6 µM), usual class: inhibitors; 310,000 tested, 5.4% active; AID 2551; further: nearly all actives have a fitted effect of over 60% in size
Target sequence (P51450 whole entry, looked up, the tested form may be a part): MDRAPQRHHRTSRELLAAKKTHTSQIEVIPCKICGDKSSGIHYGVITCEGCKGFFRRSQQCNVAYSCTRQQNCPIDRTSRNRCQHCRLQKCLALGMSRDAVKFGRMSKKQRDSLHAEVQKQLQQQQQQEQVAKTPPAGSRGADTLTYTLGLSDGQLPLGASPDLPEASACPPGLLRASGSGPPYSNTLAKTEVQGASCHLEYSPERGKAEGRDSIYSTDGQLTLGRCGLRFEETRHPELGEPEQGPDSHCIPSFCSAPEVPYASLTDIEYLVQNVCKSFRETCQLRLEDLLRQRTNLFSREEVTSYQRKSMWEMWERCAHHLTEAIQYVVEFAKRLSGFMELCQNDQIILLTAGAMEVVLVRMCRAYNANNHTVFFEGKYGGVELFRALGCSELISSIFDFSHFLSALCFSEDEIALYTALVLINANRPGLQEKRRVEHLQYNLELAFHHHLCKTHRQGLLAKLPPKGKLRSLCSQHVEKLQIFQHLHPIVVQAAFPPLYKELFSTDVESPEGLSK
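Using a luciferase readout, inhibitors were identified by reduced reporter activity in Drosophila cells coexpressing a copper-inducible Gal4–ROR gamma fusion and UAS-driven Photinus luciferase, incubated 20 hr after 700 uM copper sulfate.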
TDP1 cell CPT: DT40-hTDP1 cell growth loss with CPT; chicken DT40 Tdp1-/-;hTDP1 cells + 20 nM CPT, ATP luminescence, 48 h; Potency, µM (titrated, usually from 46.2 µM), usual class: inhibitors; 420,000 tested, 12% active; AID 686979; further: nearly all actives have a fitted effect of over 55% in size
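Chicken DT40 Tdp1-/- cells complemented with human TDP1, 400 cells/well, exposed to compounds plus 20 nM camptothecin for at least 48 h at 37 C; viability read as ATP content by CellTiter-Glo luminescence.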
VP16 counter: counter-screen for ROR gamma inhibitors: Gal4-VP16 reporter | Drosophila S2 Gal4-VP16 UAS-luciferase, luminescence, 20 h | Potency, µM (series often up to 53.6 µM), hits mostly inhibitors | AID 2546 | 310,000 tested, 3.5% active;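 further: Gal4-VP16 expression switched on by copper sulfate through the metallothionein promoter; nearly all actives have a fitted effect of over 50% in size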
DT40 TDP1 no CPT: qHTS for Inhibitors of human tyrosyl-DNA phosphodiesterase 1 (TDP1): qHTS in cells in absence of CPT; Potency, µM (titrated, usually from 46.2 µM), actives largely listed as inhibitors; DT40 Tdp1-/- hTDP1 cells, no CPT, ATP luminescence, 48 h; AID 686978, 2013; 420,000 tested, 15% active; further: nearly all actives have a fitted effect of over 55% in size
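Growth of hTDP1-complemented DT40 Tdp1-knockout cells is measured by ATP luminescence after at least 48 hr compound exposure at 37 °C, with DMSO substituting for the 20 nM CPT used in the parallel screen.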
ALOX12 inh: blocks human arachidonate 12S-lipoxygenase; P18054; Potency, µM (series often up to 108 µM), most hits filed as inhibitors; purified 12hLO, xylenol orange hydroperoxide absorbance; 580,000 tested, 1.1% active
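Purified human 12hLO (150 nM final) in 25 mM Hepes, 0.01% Triton X-100, pH 7.0 was preincubated 15 min at room temperature with compound. Then 40 uM arachidonic acid was added, 30 min. Hydroperoxide was read by Fe-XO absorbance ratio 573/405 nm.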
Of the large screens only hits and unclear results are named; the others gave an inactive call. The call rests on the fitted dose curve; in most records, active means well fitted curve in the direction sought with a large enough effect; inconclusive means small, poorly fitted or top-dose-only effect, or another doubt; inactive means no such curve, though single readings can be large; an effect the other way counts as inactive or inconclusive.

Cc1cc(C)nc(SCc2ccc(C(=O)N/N=C/c3ccc(C(=O)O)cc3)cc2)n1	none
NC(=O)c1cc(S(=O)(=O)N2CCCC2)ccc1OCC(=O)Nc1ccc(Oc2ccccc2)cc1	none (no result: ELG1 repair inh, RORg inh, TDP1 cell CPT, VP16 counter, DT40 TDP1 no CPT)
Cc1c(C(=O)NCc2ccoc2)oc2ccc3c(c12)C(=O)CC(C)(C)O3	ELG1 repair inh inconclusive, RORg inh inconclusive, TDP1 cell CPT 14.6µM, VP16 counter inconclusive, DT40 TDP1 no CPT inconclusive
Cn1nnnc1SCCCNCc1cc(Cl)ccc1OCc1ccccc1	TDP1 cell CPT inconclusive, DT40 TDP1 no CPT inconclusive (no result: ELG1 repair inh, RORg inh, VP16 counter)
CC(C)CC(=O)NC(=S)Nc1ccccn1	ELG1 repair inh inconclusive, TDP1 cell CPT inconclusive, VP16 counter 20µM, ALOX12 inh inconclusive
CC1(OC(=O)CCc2ccccc2)C(=O)C=C2C=C(c3ccc(C#N)cc3)N(Cc3ccccc3)C=C2C1=O (centres undefined)	TDP1 cell CPT 18.4µM, DT40 TDP1 no CPT inconclusive
COc1ccc(C2c3c(ncn(CCCN4CCOCC4)c3=N)Oc3ccc4ccccc4c32)cc1OC (centres undefined)	ELG1 repair inh inconclusive, TDP1 cell CPT 23.1µM, DT40 TDP1 no CPT 13µM
COc1cccc(-c2cn3c(n2)sc2cc(C(=O)NCc4cccs4)ccc23)c1	TDP1 cell CPT 13µM, DT40 TDP1 no CPT 6.5µM, ALOX12 inh inconclusive (no result: ELG1 repair inh, RORg inh, VP16 counter)
COc1ccc(OC)c(NC(=O)c2ccc(-c3nc(CSc4ccccc4)c(C)o3)cc2)c1	TDP1 cell CPT 21µM, DT40 TDP1 no CPT 21µM (no result: ELG1 repair inh, RORg inh, VP16 counter)
O=C(CCC(=O)Nc1ccccc1Cl)N/N=C1\CCCc2ccccc21	none
COc1cc(/C=C2\C=Cc3ccccc32)cc(OC)c1OC	TDP1 cell CPT inconclusive, DT40 TDP1 no CPT 15.8µM (no result: ELG1 repair inh, RORg inh, VP16 counter, ALOX12 inh)
CN(C)C(=O)c1ccc(Nc2ncnc3sc4c(c23)CCCCC4)cc1	TDP1 cell CPT inconclusive, DT40 TDP1 no CPT 23µM
COc1ccc(Nc2nc(-c3cccc([N+](=O)[O-])c3)nc3ccccc23)cc1	ELG1 repair inh 8.2µM, TDP1 cell CPT inconclusive, VP16 counter inconclusive, DT40 TDP1 no CPT 15µM
O=[N+]([O-])c1cccc(N=Cc2ccccc2)c1	none (no result: ELG1 repair inh, RORg inh, VP16 counter)
Cc1cc(C)cc(NS(=O)(=O)c2ccc3[nH]cc(C(=O)NCCc4ccccc4)c(=O)c3c2)c1	TDP1 cell CPT inconclusive, DT40 TDP1 no CPT 16.4µM, ALOX12 inh inconclusive (no result: ELG1 repair inh, RORg inh, VP16 counter)
COc1ccc(/C(C)=N\Nc2nc(-c3ccc(Cl)cc3)cc(C(F)(F)F)n2)cc1OC	ELG1 repair inh 8.2µM, TDP1 cell CPT inconclusive, VP16 counter inconclusive, DT40 TDP1 no CPT inconclusive
CC(C)NC(=O)NCc1nnc2n1C(C(=O)NCCc1ccc(Cl)cc1)CC2 (centres undefined)	none (no result: ELG1 repair inh, RORg inh, TDP1 cell CPT, VP16 counter, DT40 TDP1 no CPT)
CCN1CC(CN(C)Cc2nc(-c3ccc(C(F)(F)F)cc3)no2)CC1=O (centres undefined)	ELG1 repair inh inconclusive, RORg inh inconclusive, TDP1 cell CPT inconclusive, VP16 counter inconclusive, DT40 TDP1 no CPT 18µM
O=C(c1cnccn1)N1CCC(c2nc(C3CCOCC3)no2)CC1	none (no result: ELG1 repair inh, RORg inh, TDP1 cell CPT, VP16 counter, DT40 TDP1 no CPT)
Cc1ccc(NS(=O)(=O)c2ccc(NC(=O)c3cccs3)cc2)c(C)c1	RORg inh inconclusive, TDP1 cell CPT inconclusive, DT40 TDP1 no CPT inconclusive
CC1CCN(C(=O)C[C@@H]2c3nc(NC(=O)c4c(F)cccc4F)sc3C[C@@H]3[C@](C)(CO)[C@H](O)CC[C@]32C)CC1	none (no result: ELG1 repair inh, RORg inh, TDP1 cell CPT, VP16 counter, DT40 TDP1 no CPT)
O=C(CCc1ncc(-c2ccccc2)o1)Nc1nccs1	none (no result: ELG1 repair inh, RORg inh, TDP1 cell CPT, VP16 counter, DT40 TDP1 no CPT)
O=C(Nc1cccc(Oc2ccccc2)c1)c1ccc(-n2cncn2)c2ccoc12	TDP1 cell CPT 18.4µM, DT40 TDP1 no CPT inconclusive (no result: ELG1 repair inh, RORg inh, VP16 counter)
CCNC(=S)NNC(=O)c1c(Cl)c(C)nn1C	RORg inh 6.3µM, VP16 counter inconclusive
Cc1ccc2[nH]c(=O)c3cc(C(=O)N4CCN(C(=O)c5ccco5)CC4)sc3c2c1	ELG1 repair inh 16.4µM, TDP1 cell CPT inconclusive
O=C(NCC#Cc1ccccc1)C1CCCN(C(=O)C2CC2)C1 (centres undefined)	none (no result: ELG1 repair inh, RORg inh, TDP1 cell CPT, VP16 counter, DT40 TDP1 no CPT)
COc1cccc(NC(=O)Cc2ccc(NC(=O)N3CCCCc4ccccc43)cc2)c1	TDP1 cell CPT inconclusive, DT40 TDP1 no CPT inconclusive (no result: ELG1 repair inh, RORg inh, VP16 counter)
C(=Cc1cccnc1)c1ccncc1	DT40 TDP1 no CPT inconclusive (no result: ELG1 repair inh, RORg inh, VP16 counter)

Screens: PubChem, National Center for Advancing Translational Sciences (NCATS)
